Results: ChEMBL document CHEMBL1961873, “Compounds: GSK PKIS; Assays: Nanosyn kinase panel” (2012)

Tests used:
[1] = target: RAF proto-oncogene serine/threonine-protein kinase (Homo sapiens) (UniProt P04049); settings: at 1 µM;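 note: values are the mean percent inhibition of CRAF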
[2] = target: T1, Interleukin-1 receptor-associated kinase 4 (Homo sapiens) (UniProt Q9NWZ3); settings: at 0.1 µM
T1 sequence (whole entry): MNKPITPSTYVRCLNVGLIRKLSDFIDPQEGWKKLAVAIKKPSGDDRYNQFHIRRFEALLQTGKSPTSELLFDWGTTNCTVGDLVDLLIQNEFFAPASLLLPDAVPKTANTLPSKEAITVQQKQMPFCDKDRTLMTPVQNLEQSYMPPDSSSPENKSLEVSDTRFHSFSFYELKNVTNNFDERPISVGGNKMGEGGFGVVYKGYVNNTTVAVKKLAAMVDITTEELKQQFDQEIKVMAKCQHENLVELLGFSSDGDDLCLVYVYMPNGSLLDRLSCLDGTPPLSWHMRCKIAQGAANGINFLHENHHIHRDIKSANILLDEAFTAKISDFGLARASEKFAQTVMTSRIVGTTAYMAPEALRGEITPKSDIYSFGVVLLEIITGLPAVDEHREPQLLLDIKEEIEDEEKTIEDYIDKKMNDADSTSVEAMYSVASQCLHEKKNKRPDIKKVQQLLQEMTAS

[3] = target: T1, Interleukin-1 receptor-associated kinase 4 (Homo sapiens); settings: at 1 µM
[4] = target: Leucine-rich repeat serine/threonine-protein kinase 2 (Homo sapiens) (UniProt Q5S007); settings: at 0.1 µM
[5] = target: Leucine-rich repeat serine/threonine-protein kinase 2 (Homo sapiens) (UniProt Q5S007); settings: at 1 µM
[6] = tested on: Leucine-rich repeat serine/threonine-protein kinase 2 (Homo sapiens), Q5S007 [G2019S]; settings: at 0.1 µM
[7] = tested on: Leucine-rich repeat serine/threonine-protein kinase 2 (Homo sapiens), Q5S007 [G2019S]; settings: at 1 µM

Chain of Leucine-rich repeat serine/threonine-protein kinase 2 (Homo sapiens) (Q5S007 whole entry): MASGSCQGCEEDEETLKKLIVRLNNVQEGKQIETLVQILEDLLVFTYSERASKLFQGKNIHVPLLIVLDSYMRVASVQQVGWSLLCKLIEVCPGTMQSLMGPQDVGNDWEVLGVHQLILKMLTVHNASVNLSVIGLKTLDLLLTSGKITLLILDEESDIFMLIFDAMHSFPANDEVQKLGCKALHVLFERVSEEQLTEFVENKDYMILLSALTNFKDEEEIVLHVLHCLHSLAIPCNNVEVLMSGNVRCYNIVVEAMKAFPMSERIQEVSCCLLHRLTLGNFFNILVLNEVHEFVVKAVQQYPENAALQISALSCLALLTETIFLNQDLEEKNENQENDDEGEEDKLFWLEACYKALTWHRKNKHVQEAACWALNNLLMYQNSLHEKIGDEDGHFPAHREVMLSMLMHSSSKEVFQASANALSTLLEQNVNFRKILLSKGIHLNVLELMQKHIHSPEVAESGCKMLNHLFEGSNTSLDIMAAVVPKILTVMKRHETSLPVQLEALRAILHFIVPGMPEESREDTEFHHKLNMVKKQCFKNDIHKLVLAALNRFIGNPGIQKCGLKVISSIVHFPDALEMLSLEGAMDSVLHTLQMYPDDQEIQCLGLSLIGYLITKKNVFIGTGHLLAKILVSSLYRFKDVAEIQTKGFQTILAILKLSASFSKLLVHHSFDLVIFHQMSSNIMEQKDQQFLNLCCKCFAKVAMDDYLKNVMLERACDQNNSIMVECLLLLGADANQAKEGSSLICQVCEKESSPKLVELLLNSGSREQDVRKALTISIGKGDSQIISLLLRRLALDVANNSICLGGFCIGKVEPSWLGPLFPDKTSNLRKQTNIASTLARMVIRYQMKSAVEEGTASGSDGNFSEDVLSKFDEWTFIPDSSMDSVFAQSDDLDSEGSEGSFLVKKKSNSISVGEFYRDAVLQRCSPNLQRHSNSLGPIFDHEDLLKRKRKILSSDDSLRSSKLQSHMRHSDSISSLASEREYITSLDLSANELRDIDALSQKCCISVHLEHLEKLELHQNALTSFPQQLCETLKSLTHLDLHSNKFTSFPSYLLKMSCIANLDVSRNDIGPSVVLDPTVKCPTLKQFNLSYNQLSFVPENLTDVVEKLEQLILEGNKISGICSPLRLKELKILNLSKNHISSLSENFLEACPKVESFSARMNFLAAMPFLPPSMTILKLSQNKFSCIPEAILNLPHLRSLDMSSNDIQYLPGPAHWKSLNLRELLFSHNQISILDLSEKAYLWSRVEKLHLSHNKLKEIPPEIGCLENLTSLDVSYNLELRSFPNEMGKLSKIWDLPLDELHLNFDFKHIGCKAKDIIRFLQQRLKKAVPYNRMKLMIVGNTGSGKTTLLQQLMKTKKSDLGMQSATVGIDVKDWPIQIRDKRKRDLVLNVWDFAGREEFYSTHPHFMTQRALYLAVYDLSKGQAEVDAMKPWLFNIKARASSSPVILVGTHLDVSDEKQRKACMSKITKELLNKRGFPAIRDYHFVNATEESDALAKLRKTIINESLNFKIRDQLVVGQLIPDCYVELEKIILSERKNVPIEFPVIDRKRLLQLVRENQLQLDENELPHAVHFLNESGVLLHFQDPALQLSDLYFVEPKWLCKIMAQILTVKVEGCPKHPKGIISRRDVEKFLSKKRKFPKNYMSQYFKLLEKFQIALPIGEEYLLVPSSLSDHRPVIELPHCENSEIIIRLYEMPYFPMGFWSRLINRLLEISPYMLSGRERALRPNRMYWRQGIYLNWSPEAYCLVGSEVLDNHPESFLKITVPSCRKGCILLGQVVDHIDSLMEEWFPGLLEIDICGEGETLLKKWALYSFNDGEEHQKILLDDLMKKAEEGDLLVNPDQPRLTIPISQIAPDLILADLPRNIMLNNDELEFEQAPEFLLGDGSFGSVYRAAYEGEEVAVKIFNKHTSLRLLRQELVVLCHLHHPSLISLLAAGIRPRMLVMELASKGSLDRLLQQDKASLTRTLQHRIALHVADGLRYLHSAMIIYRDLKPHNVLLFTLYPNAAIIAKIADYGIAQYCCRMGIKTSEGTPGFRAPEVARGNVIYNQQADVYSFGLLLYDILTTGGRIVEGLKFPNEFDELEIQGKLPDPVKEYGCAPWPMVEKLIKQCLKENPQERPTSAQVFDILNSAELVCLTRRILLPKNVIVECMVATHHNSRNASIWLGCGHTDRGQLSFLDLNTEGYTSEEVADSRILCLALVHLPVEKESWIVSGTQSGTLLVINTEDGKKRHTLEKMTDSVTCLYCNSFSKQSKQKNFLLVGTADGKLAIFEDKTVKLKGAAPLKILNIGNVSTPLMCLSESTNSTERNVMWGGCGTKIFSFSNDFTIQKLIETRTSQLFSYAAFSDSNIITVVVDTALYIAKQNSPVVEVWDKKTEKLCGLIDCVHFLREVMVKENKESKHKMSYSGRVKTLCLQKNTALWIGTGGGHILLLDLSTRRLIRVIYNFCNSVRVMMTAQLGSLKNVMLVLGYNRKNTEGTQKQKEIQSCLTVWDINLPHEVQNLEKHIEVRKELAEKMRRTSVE
Chain of Leucine-rich repeat serine/threonine-protein kinase 2 (Homo sapiens), Q5S007 [G2019S] (Q5S007 whole entry G2019S): as the sequence (Q5S007 whole entry) above, with G2019S counted along it
Chain of RAF proto-oncogene serine/threonine-protein kinase (Homo sapiens) (P04049 whole entry): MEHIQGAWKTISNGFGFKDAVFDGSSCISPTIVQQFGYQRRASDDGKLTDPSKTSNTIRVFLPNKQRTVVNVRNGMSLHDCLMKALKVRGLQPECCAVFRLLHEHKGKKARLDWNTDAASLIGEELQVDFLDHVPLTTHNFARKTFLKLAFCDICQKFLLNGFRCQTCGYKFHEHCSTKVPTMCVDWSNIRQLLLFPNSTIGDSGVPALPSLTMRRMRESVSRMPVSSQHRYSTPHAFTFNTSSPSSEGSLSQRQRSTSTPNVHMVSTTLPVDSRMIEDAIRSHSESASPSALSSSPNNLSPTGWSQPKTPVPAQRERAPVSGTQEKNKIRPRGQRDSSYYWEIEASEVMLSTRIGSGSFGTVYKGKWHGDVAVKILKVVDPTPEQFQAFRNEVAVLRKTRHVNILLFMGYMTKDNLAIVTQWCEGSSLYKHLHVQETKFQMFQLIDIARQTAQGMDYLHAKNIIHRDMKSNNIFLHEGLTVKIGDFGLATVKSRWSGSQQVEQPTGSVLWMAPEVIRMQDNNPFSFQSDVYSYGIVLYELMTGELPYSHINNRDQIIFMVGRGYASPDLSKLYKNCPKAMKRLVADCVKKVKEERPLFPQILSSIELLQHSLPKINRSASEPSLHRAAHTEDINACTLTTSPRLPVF

Row | SMILES | inhibition [1] | inhibition [2] | inhibition [3] | inhibition [4] | inhibition [5] | inhibition [6] | inhibition [7]
1 | CN1CCC(n2cnc(-c3ccc(F)cc3)c2-c2ccnc(N)n2)CC1 | -4.14% | 3.88% | 0.94% | 0.66% | 1.74% | 1.6% | 9.24%
2 | COc1ccc(-c2nn3ncccc3c2-c2ccnc(Nc3ccc4c(c3)OCCO4)n2)cc1 | -7.5% | -0.42% | -0.94% | 7.1% | 11.4% | 6.14% | 10.2%
3 | CCn1c(-c2nonc2N)nc2cnc(Oc3cccc(NC(=O)c4ccc(N(C)C)cc4)c3)cc21 | -4.15% | 0.85% | 0.95% | 2.37% | 6.56% | 5.49% | 27.4%
4 | CCn1c(-c2nonc2N)nc2c(C#CC(C)(C)O)ncc(OC3CCNCC3)c21 | 1.95% | 2.02% | 1.93% | 0.26% | 6.79% | 3.92% | 12%
5 | CS(=O)(=O)CCNCc1ccc(-c2ccc3ncnc(Nc4ccc(OCc5ccccc5)c(C(F)(F)F)c4)c3c2)o1 | 0.04% | 0.72% | 1.09% | 2.22% | 4.18% | 4.54% | 5.03%
6 | CCCN1CCC(c2ccc(Nc3nc(Nc4cc(F)ccc4C(N)=O)c4cc[nH]c4n3)c(OC)c2)CC1 | 17.1% | 3.12% | 3.69% | 85.5% | 89.7% | 79.9% | 64.4%
7 | CNC(=O)c1cccc(C#Cc2cncnc2Nc2ccc(OCc3cccc(F)c3)c(Cl)c2)c1 | -1.34% | -3.89% | 0.26% | 0.02% | 3.48% | -1.1% | 3.49%
8 | Fc1ccc(-c2cc(-c3c[nH]nc3-c3ccccn3)ccn2)cc1 | -1.83% | 2.71% | 1.76% | 2.24% | 5.28% | 3.03% | 4.92%
9 | COc1cc(Nc2nccc(Nc3ccc4c(C)n[nH]c4c3)n2)cc(OC)c1OC | -9.69% | -1.6% | 6.36% | 9.84% | 17.6% | 10.8% | 43.7%
10 | Fc1cccc(COc2ccc(Nc3ncnc4sc(-c5ccco5)cc34)cc2Cl)c1 | 0.89% | 0.84% | 1.26% | 3.64% | 6.42% | 5.67% | 9.11%
11 | Fc1ccc(-c2nn3ccccc3c2-c2ccncc2)cc1 | -9.31% | 2.69% | 0.14% | 1.66% | 3.74% | 1.38% | 4.57%
12 | COc1ccc(-c2oc3ncnc(N)c3c2-c2ccc(NC(=O)Nc3cc(C(F)(F)F)ccc3F)cc2)cc1 | 5.86% | -1.07% | 2.91% | 6.22% | 15% | 5.81% | 16.8%
13 | CCN1CCC(CC(=O)Nc2n[nH]c3nnc(-c4cccc(F)c4F)cc23)CC1 | 10.2% | 0.45% | 1.11% | 2.47% | 4.14% | 2.58% | 4.75%
14 | COc1ccc(-c2cc(-c3c[nH]nc3-c3ccccn3)ccn2)cc1 | 0.07% | -2.78% | 2.03% | 2.47% | 7.04% | 4.82% | 7.48%
15 | CS(=O)(=O)CCNCc1coc(-c2ccc3ncnc(Nc4ccc(OCc5ccccc5)cc4)c3c2)c1 | 2.03% | 1.8% | 2.23% | 0.86% | 5.65% | 1.72% | 5.71%
16 | Nc1nc(-c2cccc(Cl)c2)c(-c2ccc3ncccc3n2)s1 | -0.32% | 3.86% | 2.05% | 3.53% | 7.21% | 6.96% | 9.35%
17 | CCOc1ccc2c(-c3ccnc(Nc4cccc(C(F)(F)F)c4)n3)cnn2n1 | -1.21% | 0.16% | 1.01% | 3.4% | 6.76% | 4.61% | 10.4%

Row | SMILES | inhibition [1] | inhibition [2] | inhibition [3] | inhibition [4] | inhibition [5] | inhibition [6] | inhibition [7]
18 | CC(=O)NCc1cccc(C#Cc2cncnc2Nc2ccc(OCc3cccc(F)c3)c(Cl)c2)c1 | -4.04% | 2.92% | 0.5% | 0.41% | 7.51% | 2.36% | 7.6%
19 | N#Cc1c(NC(=O)CN2CCOCC2)sc2c1CCCC2 | -1.23% | 1.87% | 2.93% | 2.88% | 8.63% | 3.95% | 8.85%
20 | COc1cc(/C=N/Nc2ncnc3[nH]ncc23)ccc1O | 6.28% | -2.65% | 4.43% | 5.72% | 17.5% | 10% | 45.2%
21 | CCn1cc(-c2ccnc3[nH]ccc23)c(-c2cccc(NC(=O)Nc3ccc(OCc4ccccc4)cc3)c2)n1 | -2.76% | -0.99% | -0.44% | 2.13% | 3.32% | 3.73% | 4%
22 | CC(=O)Nc1cccc(C#Cc2cncnc2Nc2ccc(OCc3cccc(F)c3)c(Cl)c2)c1 | 1.55% | -1.12% | 1.86% | 4.77% | 7.3% | 3.19% | 8.37%
23 | O=S(=O)(CCNCc1ccc(-c2ccc3ncnc(Nc4ccc(OCc5cccc(F)c5)c(Cl)c4)c3c2)o1)c1ccccc1 | 1.37% | 2.14% | 2.63% | 4.97% | 4.53% | 6.27% | 9.28%
24 | CN(C)CCOc1ccc(-c2nc(-c3ccncc3)c(-c3ccc4c(c3)CC/C4=N\O)[nH]2)cc1 | 69.9% | -2.04% | 2.08% | 2.63% | 6.56% | 2.57% | 9.36%
25 | CC(C)(CO)CNC(=O)c1ccc2c(c1)/C(=N/Nc1ccc(S(N)(=O)=O)cc1)C(=O)N2 | -3.84% | -1.23% | -0.85% | 3.58% | 15% | 6.85% | 37.8%
26 | COc1ccc2[nH]c3c4[nH]c5ccc(OC)cc5c4c4c(c3c2c1)C(=O)NC4=O | -1.59% | -1.07% | 4.52% | 20.8% | 24.3% | 61% | 63.2%
27 | COC(=O)Nc1nc2ccc(S(=O)(=O)c3ccc(NC(=O)Nc4cc(C(F)(F)F)ccc4F)cc3)cc2[nH]1 | -2.68% | 2.19% | 1.11% | 4.08% | 3.21% | 2.36% | 6.79%
28 | CCCN(CCS(C)(=O)=O)Cc1ccc(-c2ccc3ncnc(Nc4ccc(OCc5cccc(F)c5)c(Cl)c4)c3c2)o1 | -0.27% | -3.12% | 0.98% | 3.72% | 4.95% | 4.3% | 6.74%
29 | COc1ccc(CNC(=O)c2ccc(-c3cc(-c4nnc(C)o4)ccc3C)cc2)cc1 | -4.44% | 0.85% | 1.98% | 3.51% | 10.8% | 5.52% | 9.35%
30 | [O-][S+]1CCN(Cc2ccc(-c3ccc4ncnc(Nc5ccc(OCc6cccc(F)c6)c(Cl)c5)c4c3)o2)CC1 | -3.13% | 1.66% | 1.66% | 3.74% | 3.96% | 6.35% | 11.4%
31 | CCn1c(-c2nonc2N)nc2c(C#CC(C)(C)O)nc(OC[C@H](N)c3ccccc3)cc21 | -1.64% | 1.14% | 1.37% | 7.19% | 29.8% | 23.8% | 63.2%
32 | CNC(=O)c1cncc(/C=C/c2ccccc2Cl)c1 | -3.13% | -1.64% | 0.01% | 3.2% | 4.57% | 1.78% | 6.07%
33 | c1ccc(-c2nc3n(c2-c2ccc4c(c2)OCO4)CCC3)nc1 | -1.34% | 0.9% | 0.56% | 1.19% | 3.89% | 2.25% | 3.64%
